# The full ranking holds about 33,000 sequences; the median of “E-score (-0.5 to 0.5)” is about -0.011, and the highest 2% start at about 0.28. What follows is part of a selection rich in the highest values, with near analogues and random picks from the rest.
# Target: T1, Gcr1 (UniProt P07261)
# T1 sequence: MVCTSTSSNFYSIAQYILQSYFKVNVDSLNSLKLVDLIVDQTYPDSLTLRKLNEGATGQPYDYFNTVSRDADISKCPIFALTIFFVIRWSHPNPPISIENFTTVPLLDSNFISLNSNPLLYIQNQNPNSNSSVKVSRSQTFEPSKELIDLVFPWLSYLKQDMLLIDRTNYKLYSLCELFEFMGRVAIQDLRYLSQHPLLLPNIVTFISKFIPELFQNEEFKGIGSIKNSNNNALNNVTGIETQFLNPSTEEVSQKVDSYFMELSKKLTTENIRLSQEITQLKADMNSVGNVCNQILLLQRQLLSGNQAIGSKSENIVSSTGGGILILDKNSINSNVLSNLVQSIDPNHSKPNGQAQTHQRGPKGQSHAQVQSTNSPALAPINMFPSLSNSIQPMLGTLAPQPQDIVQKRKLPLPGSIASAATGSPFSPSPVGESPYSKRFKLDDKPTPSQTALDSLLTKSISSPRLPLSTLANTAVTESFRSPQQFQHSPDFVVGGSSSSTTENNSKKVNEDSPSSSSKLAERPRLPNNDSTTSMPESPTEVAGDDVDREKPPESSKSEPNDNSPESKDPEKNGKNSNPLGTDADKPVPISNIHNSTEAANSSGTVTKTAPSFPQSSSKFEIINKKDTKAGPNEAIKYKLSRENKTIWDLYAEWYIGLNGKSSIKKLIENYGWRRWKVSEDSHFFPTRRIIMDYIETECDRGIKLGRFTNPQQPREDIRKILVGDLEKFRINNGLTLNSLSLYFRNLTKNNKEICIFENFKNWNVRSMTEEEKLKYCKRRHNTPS
# Assay: PBM E-score (8-mer binding enrichment) (E-score (-0.5 to 0.5)); higher = stronger / more preferred TF binding
# Settings: protein concentration: 100 nM; construct: GST-full length
# Method in brief: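 Yeast transcription factors, full-length or as DNA-binding domains, were expressed with a GST tag using PURExpress in vitro transcription/translation. At about 100-200 nM they were applied to universal all-10-mer Agilent arrays, double-stranded by primer extension on fresh or once-stripped slides. Fluorescent anti-GST detected bound protein, and masliner normalised the scans. E-scores for ungapped eight-base words, pooled with reverse complements, came from the Universal PBM Analysis Suite.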
row,Sequence,PBM E-score
1,AGCGCCAA,0.124
2,AAAAGTGG,0.381
3,CAATGGGG,0.00495
4,ACGGACGC,0.14
5,TCGGGACA,-0.0131
6,CCCATTTA,0.293
7,ATGGAAGA,-0.0302
8,ATAAGAAA,0.171
9,ACGGCGTC,0.243
10,ATCTAGAT,0.0364
11,ATGGAACA,-0.0319
12,CTCCACAA,0.0774
13,ATATTATG,0.132
14,CCGTTGAC,-0.121
15,CGACTGGA,0.316
16,CAGGAATC,0.394
17,AGGAATGG,0.0654
18,CACTCCAG,0.0875
19,ATTTTTTG,0.228
20,CGACGCCC,0.287
21,CTGCGACA,-0.106
22,CAGGCAGG,-0.143
23,CCATTTAA,0.304
24,CTTCCAGC,0.123
25,CAAGCTGA,-0.139

row,Sequence,PBM E-score
1,ATAAGAAG,0.381
2,CAATAGGA,0.13
3,AAAGTTAA,0.0767
4,GGCAGCCC,0.324
5,CCAAAATC,0.136
6,CCCGGATC,0.256
7,AAGGAAGG,-0.0778
8,CAGGCCCG,-0.263
9,AAGAAAAT,0.304
10,CGGCGTCA,0.0965
11,CGCCTGCA,-0.117
12,GCTTCTTA,0.338
13,AGATTCCG,0.284
14,AACTTCCA,0.349
15,CGGACGCC,0.416
16,GAGGAAAC,-0.104
17,CAGGCGCG,-0.0119
18,GAACCCAA,0.167
19,AAACAGAG,-0.244
20,GGCTGCAA,0.128
21,ATTGTGAG,-0.17
22,CAAGCCCA,-0.244
23,GCGTCTCA,0.146
24,GTACTGGA,0.235
25,GCGTATAC,0.156

row,Sequence,PBM E-score
1,AGAGGGGC,-0.044
2,CATAGACG,0.0886
3,AAGGGCTA,-0.138
4,AATTTGTC,-0.00767
5,GATACCAA,0.154
6,CAGGCTTC,0.213
7,CAGAATCC,0.161
8,CACGAAGA,-0.098
9,ATAGACGA,0.248
10,GGTGAGGA,-0.0681
11,GGGCGCGA,0.187
12,AGCCCCTA,-0.0303
13,AGTGGCAG,0.287
14,CCGATGAC,-0.0977
15,GATTGGAA,0.258
16,AGGCGCTA,0.0978
17,CCCTGTAA,0.308
18,GTCGGGGA,0.102
19,CGACATTC,-0.0306
20,CGGAATCC,0.417
21,AATGGACG,0.143
22,CTGGCTTA,-0.159
23,CCGGCGTC,0.402
24,ATTAAAAG,0.239
25,AGGCAGCG,0.0171

row,Sequence,PBM E-score
1,AGTCCAGA,-0.0665
2,AACTAGTT,0.0246
3,CATTCCAA,0.0418
4,CGGAGCCG,0.0209
5,CATCGACG,-0.0993
6,CGGCGCCC,0.359
7,AAAGAAGC,0.262
8,TAGCCCCA,0.139
9,AACCGGGT,0.0617
10,AGGCGCCC,0.384
11,CAGCTTCA,0.0949
12,GTACTTTA,0.107
13,AGATCGAT,-0.137
14,CGGCTCCC,0.34
15,ACCACAAA,0.236
16,AGAATTCC,0.164
17,CGGGATCC,0.371
18,GTCAAAAA,0.144
19,AGGCAGCC,0.382
20,ATTCCAGC,0.299
21,CACGCCGC,0.151
22,ACAAGAAT,0.252
23,TCAGCTGA,-0.106
24,GGCTTCAC,-0.14
25,CCGGCAGC,0.292

row,Sequence,PBM E-score
1,GATGCTGC,0.276
2,AGCAAAGG,-0.135
3,CCGTCTAA,0.0045
4,CTGGTTCA,-0.192
5,AAACAGGC,-0.117
6,GTTTTGGA,0.122
7,CAAGTCAA,-0.0468
8,CAAAGAAG,0.184
9,AACCAGAC,-0.0315
10,TGAAAGCA,0.00794
11,AAAAAAGT,0.135
12,GCCAAAAA,0.288
13,GAGGCGCA,0.0503
14,CGACTCGA,-0.0795
15,CGCCGCAG,0.103
16,CAGGAAGC,0.434
17,ATCCGGAC,-0.106
18,ACCATTTA,0.0518
19,ATTTATGC,0.0089
20,ACAGACAA,0.0204
21,ATACGTAA,0.053
22,AAGCTTCA,-0.0647
23,GAACCCCC,0.0349
24,ACGGCACG,-0.0602
25,ATAAGAAC,0.269

row,Sequence,PBM E-score
1,ACGGTAAG,-0.0708
2,CCTATAGA,0.286
3,TGGATCAA,-0.0326
4,ATAGAGAA,-0.111
5,TCAACTAA,-0.00686
6,AGGATTCC,0.373
7,CTGCGCCA,-0.135
8,AAAGGAAC,0.219
9,CCACCCTC,-0.00165
10,CGCATCCG,0.221
11,CACCAAAG,0.047
12,AGCTAGAG,-0.226
13,CCAGTTGA,-0.0652
14,AGGTTGCG,0.136
15,AAAATCCG,0.111
16,AGGCTCCA,0.263
17,CGGAGTAC,-0.243
18,CATAACCC,-0.121
19,GATCACCA,-0.0057
20,ATTTTTCA,0.1
21,CCAGAAGC,0.357
22,AGCGCCCG,0.272
23,AAAATAGG,0.335
24,GGCTGCTA,0.318
25,AGCTAATA,0.0193

row,Sequence,PBM E-score
1,ACGTCCTA,0.0954
2,ATAGCTTC,0.249
3,GCGGACTA,-0.12
4,GGGATCCA,0.347
5,GCAGATAC,0.0819
6,GCAATCGC,-0.113
7,CAAGATTC,0.122
8,ATTCCAGA,0.286
9,AAGGTATC,0.158
10,AGGATTGA,0.106
11,GTTCTCCA,-0.137
12,GCCTGTAA,0.109
13,TCCCTCAA,0.00435
14,AGACGCTG,0.254
15,ACTCTCTC,-0.288
16,GGGGAGCA,-0.103
17,AGGGCTTC,0.339
18,AACCAGTG,-0.195
19,AGACGCTC,0.185
20,CGGAACGA,0.0962
21,GACGCCGC,0.37
22,ACCCTGAA,0.192
23,AGGTTGCC,0.28
24,ATAGTAGC,0.286
25,GGTGTTCA,0.106

row,Sequence,PBM E-score
1,AATTTGAG,0.137
2,AGATGCCG,0.273
3,GGAGCCCC,0.265
4,AATTCCAT,0.191
5,AGCTGCCT,0.32
6,TCAGCCAA,-0.102
7,ACTGGAAA,0.0867
8,ACGGCTCT,-0.00284
9,ATATTCCG,0.131
10,AGCCACTG,0.11
11,GCTAGCAC,-0.0767
12,AGATGCCC,0.108
13,ACAGCTTC,0.345
14,ATTGGGTG,0.085
15,CGTGGAAG,0.0771
16,ACTGAAAC,0.0485
17,CCCTCTCA,-0.131
18,GTAGTGGA,0.285
19,AGAGGAAA,-0.0469
20,AGGAATCA,0.144
21,CGGATTTC,-0.122
22,CGGATACG,0.0225
23,AGTGGTAG,0.318
24,CACGCCTC,-0.0746
25,CGCGTCCA,0.245

row,Sequence,PBM E-score
1,GAATCCCC,0.0893
2,GGATGCCC,0.464
3,CATGCCGA,0.041
4,ATGCTACG,0.0159
5,ACGGAAGT,-0.0172
6,CACGCACC,0.0442
7,ACGGCATC,0.2
8,CAGGTATA,-0.0414
9,GACATCCC,0.0126
10,GGTGCTTA,0.259
11,CTGTCTTC,0.00215
12,ATCGTGGA,0.148
13,CATGGTGC,0.0809
14,ATTAGGAG,0.26
15,GAGAAGCC,0.395
16,ATCTGGAC,0.133
17,AGAGTGGG,0.177
18,CCGGCACC,0.28
19,ATGGCGCA,-0.122

# Source: the supplement of paper PMC3334620
